Our source for the Potency values is PubChem BioAssay (NCATS).

Records with an inconclusive call do not appear. Entries that show only a call come without a potency. Calls of active or inactive are those of the source. Calls follow the shape of the dose curve; as a rule, active = well fitted inhibition curve with a large enough effect; inconclusive = small, poorly fitted or top-dose-only effect; inactive = flat fitted curve, though single readings scatter. Where a SMILES comes first, the peptide text is derived from it. Bridges are numbered along the chain shown (N, C = ends). [ ]: non-standard residue; d: D form. hArg = N=C(N)NCCCC[C@H](N)C(=O)O; Mpa = O=C(O)CCS

For one test, the system named is PC26. The experiment in a line: qHTS profiling for inhibitors of Plasmodium falciparum proliferation (AID 504749). Also: nearly all actives have a fitted effect of over 60% in size. The settings on record: P. falciparum in erythrocytes, SYBR Green DNA, 72 h; series mostly up to 28.7 µM. The method in brief: (§1)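 Three-day growth assay of blood-stage parasites in erythrocytes (0.3% parasitemia, 2.5% hematocrit) at 37 C, 5% CO2, quantified by SYBR Green DNA staining after overnight detergent lysis.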
A general note: In qHTS, concentration-response curves come from the screen itself.
Consider `Cc1cc(-n2nc3ccc(Cl)cc3n2)c(O)c(C(C)(C)C)c1`, for which the Potency result is “inactive”. Consider `CN/C(=C\[N+](=O)[O-])NCCSCc1csc(CN(C)C)n1`, for which the Potency result was “inactive”. On the same count and under the same terms, under `CCN1CC(CCN2CCOCC2)C(c2ccccc2)(c2ccccc2)C1=O` (stereo not given) stands “inactive”; under `CCOC(=O)c1cccnc1`, “inactive”.

The next test concerns PC49. The description is as above. The settings on record: P. falciparum in erythrocytes, SYBR Green DNA, 72 h; series mostly up to 28.7 µM. The method in brief:
as §1
On to `NC(=O)[C@@H]1CSSCCC(=O)N[C@@H](CCCCN=C(N)N)C(=O)NCC(=O)N[C@@H](CC(=O)O)C(=O)N[C@@H](Cc2c[nH]c3ccccc23)C(=O)N2CCC[C@H]2C(=O)N1` ([Mpa][hArg]GDWPC-NH2; disulfide 1-7), for which the Potency result is “inactive”. As for `Cc1ccc(C(C)C)c(O)c1`, the Potency entry is “inactive”. As for `CC[N+](C)(CC)CCOC(=O)C1c2ccccc2Oc2ccccc21`, the Potency result was “inactive”.

Regarding `COc1ccccc1Oc1c(NS(=O)(=O)c2ccc(C(C)(C)C)cc2)nc(-c2ncccn2)nc1OCCO`, the Potency result was “inactive”. For the compound `Cc1cc(C)c(NC(=O)CN(CC(=O)O)CC(=O)O)c(C)c1Br`, the Potency entry is “inactive”. Regarding `Cc1ccc(S(=O)(=O)NC(=O)NC2CCCCCCC2)cc1`, the Potency entry was “inactive”. The same measure, in the same setting: under `CCCNC(C)(C)COC(=O)c1ccccc1` stands “inactive”; under `C[C@@H]1CCC[C@H](C)N1`, “inactive”. Still for that read-out and setting: under `CCOC(=O)[C@H](CCc1ccccc1)N[C@@H](C)C(=O)N1CCC[C@H]1C(=O)O` stands “inactive”; under `c1ccc2[nH]ccc2c1`, “inactive”. On the same count and under the same terms, under `NS(=O)(=O)c1ccc(C(=O)O)cc1` stands “inactive”; under `O=C(Cn1ccnc1[N+](=O)[O-])NCc1ccccc1`, “inactive”. For the compound `O=c1[nH]cnc2nc[nH]c12`, the Potency result was “inactive”. Take `O[C@@H]1CO[C@H]2[C@@H]1OC[C@@H]2O`: the Potency entry is “inactive”. For the compound `CC(=O)NS(=O)(=O)c1ccc(N)cc1`, the Potency entry is “inactive”.

Consider `C=CCNC(N)=S`, for which the Potency entry was “inactive”. Take `NC(N)=NCCN1CCCCCCC1`: the Potency result was “inactive”. In the case of `O=C1c2cccc(O)c2C(=O)c2c(O)cccc21`, the Potency entry was “inactive”. In the case of `NNC(=O)CP(=O)(c1ccccc1)c1ccccc1`, the Potency entry was “inactive”. With `Nc1ccncc1N`, the Potency entry was “inactive”. On to `Cc1ccc(S(=O)(=O)NC(=O)NC2CCCCC2)cc1`, for which the Potency result was “inactive”. On the same count and under the same terms, under `Cc1cc(-n2nc3ccc(Cl)cc3n2)c(O)c(C(C)(C)C)c1` stands “inactive”. On the same count and under the same terms, under `CN/C(=C\[N+](=O)[O-])NCCSCc1csc(CN(C)C)n1` stands “inactive”; under `CCN1CC(CCN2CCOCC2)C(c2ccccc2)(c2ccccc2)C1=O` (stereo not given), “inactive”. In the case of `CCOC(=O)c1cccnc1`, the Potency entry is “inactive”. With `O=C1c2ccccc2C(=O)C1c1ccc(Br)cc1`, the Potency result was “inactive”.
